# From the supplement of paper PMC8728848
# Only a selection was taken, and the strongest signals are over-represented in it overall.
# Legend:
# Assay in all cases: glycan array binding signal (z-score within array); higher = stronger binding
# Conditions in all cases: glycan notation: IUPAC condensed, linker removed
# Fuc(a1-2)Gal = target: Fuc(a1-2)Gal
# How it was run: (§1)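 The binding signal is a Z-score computed within each array and averaged over linkers. Arrays of the same protein sequence at different concentrations or buffers were also averaged together. Data originate from 3228 arrays in the Consortium for Functional Glycomics database, kept only where the protein sequence was available.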
# [1] = target: Fuc(a1-2)Gal(b1-4)[Fuc(a1-3)]GlcNAc
# How it was run: as §1
# [2] = target: Fuc(a1-2)Gal(b1-4)[Fuc(a1-3)]GlcNAc(b1-2)Man(a1-3)[Fuc(a1-2)Gal(b1-4)[Fuc(a1-3)]GlcNAc(b1-2)Man(a1-6)]Man(b1-4)GlcNAc(b1-4)[Fuc(a1-6)]GlcNAc
# How it was run: as §1
# Fuc(a1-2)[Gal(a1-3)]Gal = target: Fuc(a1-2)[Gal(a1-3)]Gal
# How it was run: as §1
# [3] = target: Fuc(a1-2)[Gal(a1-3)]Gal(b1-4)[Fuc(a1-3)]GlcNAc(b1-3)GalNAc
# How it was run: as §1
# [4] = target: Fuc(a1-2)[GalNAc(a1-3)]Gal(b1-3)GalNAc(b1-3)Gal(a1-4)Gal(b1-4)Glc
# How it was run: as §1
# Fuc(a1-3)GlcNAc = target: Fuc(a1-3)GlcNAc
# How it was run: as §1
# [5] = target: Fuc(a1-3)[Gal(b1-4)]GlcNAc(b1-3)Gal(b1-4)[Fuc(a1-3)]GlcNAc
# How it was run: as §1
# [6] = target: Fuc(a1-3)[Gal(b1-4)]GlcNAc(b1-6)GalNAc
# How it was run: as §1
# [7] = target: Fuc(a1-3)[Gal(b1-4)]GlcNAc6S
# How it was run: as §1
# [8] = target: Fuc(a1-3)[Gal3S(b1-4)]GlcNAc6S
# How it was run: as §1
# [9] = target: Gal(b1-3)GalNAc(a1-3)[Fuc(a1-2)]Gal(b1-4)Glc
# How it was run: as §1
# [10] = target: Gal(b1-3)GlcNAc(b1-3)Gal(b1-4)GlcNAc(b1-6)[Gal(b1-3)GlcNAc(b1-3)]Gal(b1-4)Glc
# How it was run: as §1
# [11] = target: Gal(b1-3)[Neu5Ac(a2-6)]GalNAc
# How it was run: as §1
# Gal(b1-4)GlcNAc = target: Gal(b1-4)GlcNAc
# How it was run: as §1
# [12] = target: Gal(b1-4)GlcNAc(b1-2)Man(a1-3)[Gal(b1-4)GlcNAc(b1-2)Man(a1-6)][Gal(b1-4)GlcNAc(b1-4)]Man(b1-4)GlcNAc(b1-4)[Fuc(a1-6)]GlcNAc
# How it was run: as §1
# [13] = target: Gal(b1-4)GlcNAc(b1-2)Man(a1-6)Man(b1-4)GlcNAc(b1-4)GlcNAc
# How it was run: as §1
# [14] = target: Gal(b1-4)GlcNAc(b1-3)Gal(b1-4)GlcNAc(b1-3)GalNAc
# How it was run: as §1
# Gal(b1-4)GlcNAc6P = target: Gal(b1-4)GlcNAc6P
# How it was run: as §1
# Gal4S(b1-4)GlcNAc = target: Gal4S(b1-4)GlcNAc
# How it was run: as §1
# [15] = target: GlcNAc(b1-3)Gal(b1-4)GlcNAc(b1-2)Man(a1-3)[GlcNAc(b1-3)Gal(b1-4)GlcNAc(b1-2)Man(a1-6)]Man(b1-4)GlcNAc(b1-4)GlcNAc
# How it was run: as §1
# GlcNAc(b1-3)GalNAc = target: GlcNAc(b1-3)GalNAc
# How it was run: as §1
# [16] = target: GlcNAc(b1-3)[GlcNAc(b1-6)]Gal(b1-4)GlcNAc
# How it was run: as §1
# [17] = target: GlcNAc(b1-4)Gal(b1-4)GlcNAc
# How it was run: as §1
# [18] = target: GlcNAc(b1-4)[GlcNAc(b1-6)]GalNAc
# How it was run: as §1
# [19] = target: GlcNAc(b1-6)Gal(b1-4)GlcNAc
# How it was run: as §1
# [20] = target: Man(a1-2)Man(a1-3)[Man(a1-2)Man(a1-6)]Man(a1-6)[Man(a1-2)Man(a1-2)Man(a1-3)]Man
# How it was run: as §1
# [21] = target: Man(a1-3)[Man(a1-6)]Man(a1-6)[Man(a1-3)]Man(b1-4)GlcNAc(b1-4)GlcNAc
# How it was run: as §1
# [22] = target: Neu5Ac(a2-3)Gal(b1-3)GalNAc6S
# How it was run: as §1
# [23] = target: Neu5Ac(a2-3)Gal(b1-3)GlcNAc(b1-6)GalNAc
# How it was run: as §1
# [24] = target: Neu5Ac(a2-3)Gal(b1-3)]Neu5Ac(a2-3)Gal(b1-4)]GlcNAc
# How it was run: as §1
# Neu5Ac(a2-3)Gal(b1-4)Glc = target: Neu5Ac(a2-3)Gal(b1-4)Glc
# How it was run: as §1
# [25] = target: Neu5Ac(a2-3)Gal(b1-4)GlcNAc(b1-3)Gal(b1-4)GlcNAc(b1-3)[Neu5Ac(a2-3)Gal(b1-4)GlcNAc(b1-3)Gal(b1-4)GlcNAc(b1-6)]GalNAc
# How it was run: as §1
# [26] = target: Neu5Ac(a2-3)Gal(b1-4)GlcNAc6S
# How it was run: as §1
# [27] = target: Neu5Ac(a2-3)Gal(b1-4)[Fuc(a1-3)]GlcNAc
# How it was run: as §1
# [28] = target: Neu5Ac(a2-3)Gal(b1-4)[Fuc(a1-3)]GlcNAc(b1-2)Man
# How it was run: as §1
# [29] = target: Neu5Ac(a2-3)Gal(b1-4)[Fuc(a1-3)]GlcNAc6S
# How it was run: as §1
# [30] = target: Neu5Ac(a2-6)Gal(b1-4)GlcNAc(b1-3)Gal(b1-4)GlcNAc(b1-3)Gal(b1-4)GlcNAc(b1-2)Man(a1-3)[Neu5Ac(a2-6)Gal(b1-4)GlcNAc(b1-3)Gal(b1-4)GlcNAc(b1-3)Gal(b1-4)GlcNAc(b1-2)Man(a1-6)]GalNAc
# How it was run: as §1
# [31] = target: Neu5Ac(a2-6)Gal(b1-4)GlcNAc6S
# How it was run: as §1
# [32] = target: Neu5Ac(a2-8)Neu5Ac(a2-3)Gal(b1-4)GlcNAc
# How it was run: as §1
# [33] = target: Neu5Ac(a2-8)Neu5Ac(a2-3)[Gal(b1-3)GalNAc(b1-4)]Gal(b1-4)Glc
# How it was run: as §1
# [34] = target: Neu5Gc(a2-3)Gal(b1-3)GlcNAc
# How it was run: as §1
# [35] = target: Neu5Gc(a2-3)Gal(b1-4)[Fuc(a1-3)]GlcNAc
# How it was run: as §1
# [36] = target: Neu5Gc(a2-8)Neu5Gc(a2-3)Gal(b1-4)GlcNAc(b1-3)Gal(b1-4)GlcNAc
# How it was run: as §1
binder,measurement,setting,value
"Siglec-9 (Homo sapiens), Q9Y336 (protein) MLLLLLPLLWGRERAEGQTSKLLTMQSSVTVQEGLCVHVPCSFSYPSHGWIYPGPVVHGYWFREGANTDQDAPVATNNPARAVWEETRDRFHLLGDPHTKNCTLSIRDARRSDAGRYFFRMEKGSIKWNYKHHRLSVNVTALTHRPNILIPGTLESGCPQNLTCSVPWACEQGTPPMISWIGTSVSPLDPSTTRSSVLTLIPQPQDHGTSLTCQVTFPGASVTTNKTVHLNVSYPPQNLTMTVFQGDGTVSTVLGNGSSLSLPEGQSLRLVCAVDAVDSNPPARLSLSWRGLTLCPSQPSNPGVLELPWVHLRDAAEFTCRAQNPLGSQQVYLNVSLQSKATSGVTQGVVGGAGATALVFLSFCVIFVVVRSCRKKSARPAAGVGDTGIEDANAVRGSASQGPLTEPWAEDSPPDQPPPASARSSVGEGELQYASLSFQMVKPWDSRGQEATDTEYSEIKIHR",glycan array binding signal (z-score),Fuc(a1-2)Gal,-0.211
same,glycan array binding signal (z-score),[1],-0.153
same,glycan array binding signal (z-score),[2],-0.277
same,glycan array binding signal (z-score),Fuc(a1-2)[Gal(a1-3)]Gal,-0.193
same,glycan array binding signal (z-score),[3],-0.269
same,glycan array binding signal (z-score),[4],-0.125
same,glycan array binding signal (z-score),Fuc(a1-3)GlcNAc,-0.293
same,glycan array binding signal (z-score),[5],0.166
same,glycan array binding signal (z-score),[6],-0.063
same,glycan array binding signal (z-score),[7],3.1
same,glycan array binding signal (z-score),[8],-0.041
same,glycan array binding signal (z-score),[9],-0.434
same,glycan array binding signal (z-score),[10],-0.039
same,glycan array binding signal (z-score),[11],-0.173
same,glycan array binding signal (z-score),Gal(b1-4)GlcNAc,-0.244
same,glycan array binding signal (z-score),[12],-0.418
same,glycan array binding signal (z-score),[13],-0.333
same,glycan array binding signal (z-score),[14],-0.054
same,glycan array binding signal (z-score),Gal(b1-4)GlcNAc6P,-0.074
same,glycan array binding signal (z-score),Gal4S(b1-4)GlcNAc,-0.304
same,glycan array binding signal (z-score),[15],-0.042
same,glycan array binding signal (z-score),GlcNAc(b1-3)GalNAc,-0.152
same,glycan array binding signal (z-score),[16],-0.322
same,glycan array binding signal (z-score),[17],0.012
same,glycan array binding signal (z-score),[18],-0.132
same,glycan array binding signal (z-score),[19],-0.081
same,glycan array binding signal (z-score),[20],-0.055
same,glycan array binding signal (z-score),[21],-0.007
same,glycan array binding signal (z-score),[22],1.05
same,glycan array binding signal (z-score),[23],0.961
same,glycan array binding signal (z-score),[24],1.76
same,glycan array binding signal (z-score),Neu5Ac(a2-3)Gal(b1-4)Glc,1.09
same,glycan array binding signal (z-score),[25],-0.187
same,glycan array binding signal (z-score),[26],2.21
same,glycan array binding signal (z-score),[27],1.14
same,glycan array binding signal (z-score),[28],14.8
same,glycan array binding signal (z-score),[29],16.8
same,glycan array binding signal (z-score),[30],0.878
same,glycan array binding signal (z-score),[31],1.58
same,glycan array binding signal (z-score),[32],-0.259
same,glycan array binding signal (z-score),[33],-0.214
same,glycan array binding signal (z-score),[34],-0.028
same,glycan array binding signal (z-score),[35],0.005
same,glycan array binding signal (z-score),[36],-0.178
